Among the data in the supplement of paper PMC11060735 are GFP- values, retold here.

Molecules are shown by their SMILES. Where a name gives a salt, the structure may show the parent alone. ± gives the standard deviation of the averaged measurements. Over roughly 1,800 compounds, “GFP- (p16Ink4a-) cell count relative to negative-control wells” has its median near 0.99; the lowest 2% begin near 0.5. The sample as a whole holds a higher share of the lowest values than the screen did.

The test system of this experiment is mouse p16Ink4a+/- lung fibroblasts (INKBRITE, bleomycin-injured). As to the kind of experiment: GFP- (p16Ink4a-) cell count relative to negative-control wells (fold of vehicle); higher = more p16Ink4a- cells surviving. The settings on record: 1 µM; 3 days.
Turning to `NC(=O)N/N=C/c1ccc([N+](=O)[O-])o1` [Nitrofural], the GFP- was 0.939.

For `C/C(=N\NC(=S)N1CCC1)c1ccccn1`, the GFP- came to 0.4.

Regarding `CCOC(=O)c1ccc(C#Cc2ccc3c(c2)C(C)(C)CCS3)nc1` [Tazarotene], the GFP- was 1.05.

Regarding `OC[C@@H](O)CN1CCN(c2ccccc2)CC1` [Levodropropizine], the GFP- worked out at 1.05.

In the case of `CCN(CC)CC#CCOC(=O)C(O)(c1ccccc1)C1CCCCC1` (stereo not drawn) [Oxybutynin], the GFP- came to 0.971.

For `CCOC(=O)[C@H](CCc1ccccc1)N[C@@H](C)C(=O)N1CCC[C@H]1C(=O)O` [Enalapril], the GFP- came out at 1.

The compound `Nc1ncn([C@@H]2O[C@H](CO)[C@@H](O)[C@H]2O)c(=O)n1` [5-azacytidine, Azacitidine] showed a GFP- of 0.758 ± 0.04.

Regarding `O=C(O)CCNC(=O)c1ccccc1` [Betamipron], the GFP- was 1.06.

With `CO[C@H]1C(=O)[C@]2(C)[C@@H](OC)C[C@H]3OC[C@@]3(OC(C)=O)[C@H]2[C@H](OC(=O)c2ccccc2)[C@]2(O)C[C@H](OC(=O)[C@H](O)[C@@H](NC(=O)OC(C)(C)C)c3ccccc3)C(C)=C1C2(C)C` [Cabazitaxel], the GFP- is 0.558.

`C=CCn1c(=O)c2cnc(Nc3ccc(N4CCN(C)CC4)cc3)nc2n1-c1cccc(C(C)(C)O)n1` returned a GFP- of 0.409.

Compound `Nc1cc(C(F)(F)F)c(-c2cc(N3CCOCC3)nc(N3CCOCC3)n2)cn1` [Buparlisib] had a GFP- of 0.719.

`CC(=O)SCC(Cc1ccccc1)C(=O)NCC(=O)OCc1ccccc1` (stereo not drawn) [Racecadotril] showed a GFP- of 0.972.

As for `Cc1cc(NS(=O)(=O)c2ccc(N)cc2)no1` [Sulfamethoxazole], the GFP- is 0.967.

Regarding `COc1ccc(-c2ccc3ncc4c(c3c2)n(-c2ccc(N3CCNCC3)c(C(F)(F)F)c2)c(=O)n4C)cn1`, the GFP- amounted to 0.4.

Consider `CC(C)C[C@H](NC(=O)[C@H](Cc1ccccc1)NC(=O)c1cnccn1)B(O)O` [Bortezomib], for which the GFP- was 0.294.

On to `CC(C(=O)O)c1ccc2c(c1)Cc1cccnc1O2` (stereo not drawn) [Pranoprofen], for which the GFP- stood at 1.17.

Compound `COc1nc(C)cnc1NS(=O)(=O)c1cccnc1-c1ccc(-c2nnco2)cc1` [Zibotentan] displayed a GFP- of 1.19.

On to `C=C1/C(=C\C=C2/CCC[C@]3(C)[C@@H]([C@H](C)CCCC(C)(C)O)CC[C@@H]23)C[C@@H](O)C[C@@H]1O` [Calcitriol, DN-101], for which the GFP- was found to be 1.39.

In turn, `C=C1C(=O)[C@@]23C(CC[C@@H]1[C@H]2O)[C@@]12CO[C@]3(O)[C@@H](O)[C@@H]1C(C)(C)CC[C@@H]2O` (stereo partly drawn) [Oridonin] displayed a GFP- of 0.884.

In turn, `CC1(C)SC2C(NC(=O)[C@H](NC(=O)N3CCNC3=O)c3ccccc3)C(=O)N2C1C(=O)O` (stereo partly drawn) [Azlocillin sodium salt] showed a GFP- of 0.956.

`COc1ccc2c(c1)c(CC(=O)N1CCOCC1)c(C)n2C(=O)c1ccc(Cl)cc1` gave a GFP- of 1.15.

As to `C[C@]12CC[C@@H]3c4ccc(O)cc4C[C@@H](CCCCCCCCCS(=O)CCCC(F)(F)C(F)(F)F)[C@H]3[C@@H]1CC[C@@H]2O` (stereo partly drawn) [Fulvestrant], the GFP- was determined as 1.15.

Compound `CN1CC[C@@H](c2c(O)cc(O)c3c(=O)cc(-c4ccccc4Cl)oc23)[C@@H]1CO` yielded a GFP- of 0.807.

With `NCC(=O)Nc1ccc(-n2nc(C(F)(F)F)cc2-c2ccc3c(ccc4ccccc43)c2)cc1`, the GFP- turned out to be 1.1.

`CCO/C(O)=C1\C(C)=NC(C)=C(C(=O)OC)C1c1cccc(Cl)c1Cl` (stereo not drawn) [Felodipine] registered a GFP- of 0.531.

`CCOC(=O)[C@H](CCc1ccccc1)N[C@H]1CCc2ccccc2N(CC(=O)O)C1=O` [Benazepril]: the GFP- amounted to 1.01.

In the case of `CC(C)c1ccc(NC(=O)Cn2cnc3c2c(=O)n(C)c(=O)n3C)cc1`, the GFP- is 0.98.

For the compound `C=CC(=O)Nc1cccc(Oc2nc(Nc3ccc(N4CCN(C)CC4)cc3)ncc2Cl)c1`, the GFP- was determined as 0.844.

With `O=S(=O)(O)c1cc(O)ccc1O` [Ethamsylate], the GFP- amounted to 0.995.

With `CCOc1ccc2ccccc2c1C(=O)N[C@@H]1C(=O)N2[C@@H]1SC(C)(C)[C@@H]2C(=O)O` [Nafcillin Sodium], the GFP- turned out to be 0.94.

For `CC(=O)O[C@@]12CO[C@@H]1C[C@H](O)[C@@]1(C)C(=O)[C@H](O)C3=C(C)[C@@H](OC(=O)[C@H](O)[C@@H](NC(=O)OC(C)(C)C)c4ccccc4)C[C@@](O)([C@@H](OC(=O)c4ccccc4)[C@H]21)C3(C)C` [Docetaxel], the GFP- worked out at 0.447.

With `C#Cc1cccc(Nc2ncnc3cc4c(cc23)OCCOCCOCCO4)c1` [Icotinib], the GFP- came out at 0.916.

`C[C@H](NCc1ccc(OCc2cccc(F)c2)cc1)C(N)=O` [Safinamide] came in with a GFP- of 1.06.

`Cc1ccc(S(=O)(=O)c2ccc([N+](=O)[O-])o2)cc1`: the GFP- was 0.415.

Turning to `COC(=O)[C@]12CCC(C)(C)C[C@@H]1[C@@H]1C(=O)C=C3[C@]4(C)C=C(C#N)C(=O)C(C)(C)[C@@H]4CC[C@@]3(C)[C@]1(C)CC2` [Bardoxolone Methyl], the GFP- was determined as 0.406.

As for `N[C@H]1C[C@@H]1c1ccc(-c2cccc(O)c2)cc1`, the GFP- is 1.01 ± 0.044.

Take `Cn1ncnc1[C@H]1c2nnc(O)c3cc(F)cc(c23)N[C@@H]1c1ccc(F)cc1`: the GFP- was 0.616 ± 0.066.

On to `CC[C@H]1OC(=O)[C@H](C)[C@@H](O[C@H]2C[C@@](C)(OC)[C@@H](O)[C@H](C)O2)[C@H](C)[C@@H](O[C@@H]2O[C@H](C)C[C@H](N(C)C)[C@H]2O)[C@](C)(O)C[C@@H](C)/C(=N/OCOCCOC)[C@H](C)[C@@H](O)[C@]1(C)O` [Roxithromycin], for which the GFP- was 0.988.

`CCn1cc(C(=O)O)c(=O)c2ccc(C)nc21` [Nalidixic Acid] came in with a GFP- of 0.895.

`Cn1c(=O)n(-c2ccc(C(C)(C)C#N)cc2)c2c3cc(-c4cnc5ccccc5c4)ccc3ncc21` [Dactolisib] yielded a GFP- of 0.74.

On to `COc1cc2nccc(Oc3ccc(NC(=O)Nc4ccc(F)cc4F)c(F)c3)c2cc1OC`, for which the GFP- is 0.466.

In turn, `CC(C)(C)Cn1c(N)nc2ccc(-c3[nH]c(C(C)(C)C)nc3-c3ccc(F)cc3)nc21` had a GFP- of 0.974.

In the case of `COC(=O)Nc1nc2cc(C(=O)c3ccc(F)cc3)ccc2[nH]1` [Flubendazole], the GFP- was 0.933.
